Records with an inconclusive call do not appear. The source made the active and inactive calls. Unless noted, calls follow the shape of the dose curve; as a rule, active = well fitted cell-killing curve with a large enough effect in the repeat runs; inconclusive = weak or mixed curves, or effect the other way; inactive = no such curve, though single readings can be large or run the other way.
Test: qHTS assay to identify small molecule agonists of the vitamin D receptor (VDR) signaling pathway - cell viability counter screen (AID 743224); also: nearly all actives have a fitted effect of over 50% in size
Details: VDR-bla HEK293T viability, CellTiter-Glo luminescence, 16 h; series mostly up to 62.6 µM
In short: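 Cells: VDR-bla, 2,000/well, settled 4 h. Treatment: compounds in DMSO, 16 h, 37C/5% CO2. Readout: CellTiter-Glo luminescence after 30 min RT.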

| SMILES | outcome |
| --- | --- |
| O=C(OC1C[C@H]2CC[C@@H](C1)[N+]21CCCC1)C(O)(c1ccccc1)c1ccccc1 (stereo partly specified) | inactive |
| N#Cc1ccc(CC(=O)c2cccc(C(F)(F)F)c2)cc1 | inactive |
| CC(CC(C#N)(c1ccccc1)C(C)C)N(C)C (stereo unspecified) | inactive |
| CCCCOC(=O)C(C)Oc1ccc(Oc2ccc(C(F)(F)F)cn2)cc1 (stereo unspecified) | inactive |
| O=C(N[C@@H](Cc1ccccc1)[C@@H](O)C(=O)N1C[C@@H](O)[C@@H](O)C1)c1cc2cc(Cl)ccc2[nH]1 | inactive |
| CC1(C)C(=O)NC(=O)N1CO | inactive |
| OCCOc1cccc(OCCO)c1 | inactive |

Test: qHTS assay to identify small molecule antagonists of the vitamin D receptor (VDR) signaling pathway - cell viability counter screen (AID 743225); also: nearly all actives have a fitted effect of over 50% in size
Details: VDR-bla HEK293T viability, CellTiter-Glo luminescence, 16 h; series mostly up to 61 µM
In short: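 Same-well multiplex: following 16 h treatment of HEK 293T cells carrying a UAS-driven beta-lactamase reporter with compound and agonist (3 nM final), and a 2 h FRET substrate step, CellTiter-Glo was added and luminescence read after 30 min.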

| SMILES | outcome |
| --- | --- |
| Cc1nc(C)c(C)nc1C | inactive |
| Cc1ccc(S(=O)(=O)NC(=O)NC2CCCC2)cc1 | inactive |
| C=C(C)C(=O)OCCCCCCCCCCOC(=O)C(=C)C | inactive |
| CCC1=C(C)CN(C(=O)NCCc2ccc(S(=O)(=O)NC(=O)NC3CCC(C)CC3)cc2)C1=O (stereo unspecified) | inactive |
| O=C(C1CCCCC1)N1CC(=O)N2CCCc3ccccc3C2C1 (stereo unspecified) | inactive |
| C[C@H](CN1CCCC1)C(=O)c1ccc(C(F)(F)F)cc1 | inactive |
| Clc1nc2ccccc2nc1Cl | inactive |
| CC(C)NC(=O)c1ccccc1N | inactive |
| CCCc1nc(C)c2c(=O)[nH]c(-c3cc(S(=O)(=O)N4CCN(CC)CC4)ccc3OCC)nn12 | inactive |
| Cc1cccc(C)c1NC(=O)CN1CCCC1 | inactive |
| CC(COc1ccccc1)NC(C)C(O)c1ccc(O)cc1 (stereo unspecified) | inactive |
| C=CC(=O)OCCCCCCCCCC | inactive |
| CCN(CC)CC(=O)OCC(=O)[C@@]1(O)CC[C@H]2[C@@H]3CCC4=CC(=O)CC[C@]4(C)[C@H]3[C@@H](O)C[C@@]21C | inactive |
| Cc1ccc2ccccc2c1[N+](=O)[O-] | inactive |
| C=CC(C)CCC=C(C)C (stereo unspecified) | inactive |
| CO[C@@H]1COCC[C@@H]1N[C@@H]1CC[C@@](C(=O)N2CCc3ncc(C(F)(F)F)cc3C2)(C(C)C)C1 | inactive |
| CCCC(=O)OCc1ccccc1 | inactive |
| C[C@]12CCC(=O)C=C1[C@@H]1C[C@@H]1[C@H]1[C@@H]3[C@@H]4C[C@@H]4[C@@]4(CCC(=O)O4)[C@@]3(C)CC[C@@H]12 | inactive |
| O=C(OC1C[C@H]2CC[C@@H](C1)[N+]21CCCC1)C(O)(c1ccccc1)c1ccccc1 (stereo partly specified) | inactive |
| CC(CC(C#N)(c1ccccc1)C(C)C)N(C)C (stereo unspecified) | inactive |
| O=C(N[C@@H](Cc1ccccc1)[C@@H](O)C(=O)N1C[C@@H](O)[C@@H](O)C1)c1cc2cc(Cl)ccc2[nH]1 | inactive |
| CC1(C)C(=O)NC(=O)N1CO | inactive |
| CCOc1cc(OCC)c(C(C)=O)cc1OCC | inactive |
| OCCOc1cccc(OCCO)c1 | inactive |
| CC(=O)Nc1ccn(C2COC(COC(=O)c3ccccc3)O2)c(=O)n1 (stereo unspecified) | inactive |

Test: qHTS assay to identify small molecule agonists of the NFkB signaling pathway (AID 1159509; active = well fitted curve in the direction sought with a large enough effect in the signal ratio in the repeat runs, not every such curve was filed as active; the % refers to the signal ratio)
Details: NFkB-bla ME-180 cells, beta-lactamase FRET ratio, 5 h; series mostly up to 61 µM
In short: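 Agonist activity was read as beta-lactamase-driven FRET change (460 and 530 nm emission, 405 nm excitation) following 1.5 hr substrate loading at room temperature. Beforehand, ME-180 NFkB-bla reporter cells were treated with compounds for 5 hr at 37 C.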

| SMILES | outcome |
| --- | --- |
| Cc1nc(C)c(C)nc1C | inactive |
| Cc1cc(C)c(C)c(O)c1 | inactive |
| Cc1ccc(S(=O)(=O)NC(=O)NC2CCCC2)cc1 | inactive |
| OCCc1ccncc1 | inactive |
| C=C(C)C(=O)OCCCCCCCCCCOC(=O)C(=C)C | inactive |
| CCC1=C(C)CN(C(=O)NCCc2ccc(S(=O)(=O)NC(=O)NC3CCC(C)CC3)cc2)C1=O (stereo unspecified) | inactive |
| Cc1ccc(Cl)c(OCC(O)CNC(C)(C)C)c1 (stereo unspecified) | inactive |
| O=C(C1CCCCC1)N1CC(=O)N2CCCc3ccccc3C2C1 (stereo unspecified) | inactive |
| N#CCCCC(C#N)CCC#N (stereo unspecified) | inactive |
| C[C@H](CN1CCCC1)C(=O)c1ccc(C(F)(F)F)cc1 | inactive |
| Clc1nc2ccccc2nc1Cl | inactive |
| CC(C)NC(=O)c1ccccc1N | inactive |
| CCCc1nc(C)c2c(=O)[nH]c(-c3cc(S(=O)(=O)N4CCN(CC)CC4)ccc3OCC)nn12 | inactive |
| Cc1cccc(C)c1NC(=O)CN1CCCC1 | inactive |
| CC(COc1ccccc1)NC(C)C(O)c1ccc(O)cc1 (stereo unspecified) | inactive |
| NCCOCCOCCN | inactive |
| C=CC(=O)OCCCCCCCCCC | inactive |
| Nc1ccc(F)cc1F | inactive |
| O=c1[nH]nc(-c2ccc([N+](=O)[O-])o2)o1 | inactive |
| CCN(CC)CC(=O)OCC(=O)[C@@]1(O)CC[C@H]2[C@@H]3CCC4=CC(=O)CC[C@]4(C)[C@H]3[C@@H](O)C[C@@]21C | inactive |

| SMILES | outcome |
| --- | --- |
| CCOC(OCC)OCC | inactive |
| Cc1ccc2ccccc2c1[N+](=O)[O-] | inactive |
| C=CC(C)CCC=C(C)C (stereo unspecified) | inactive |
| COC(=O)/C=C/C(C)=C\C=C\C(C)=C\C=C\C=C(C)\C=C\C=C(C)\C=C\C(=O)O | inactive |
| CO[C@@H]1COCC[C@@H]1N[C@@H]1CC[C@@](C(=O)N2CCc3ncc(C(F)(F)F)cc3C2)(C(C)C)C1 | inactive |
| CCCC(=O)OCc1ccccc1 | inactive |
| c1ccc(CCNc2nc(-c3ccccc3)cs2)cc1 | inactive |
| C[C@]12CCC(=O)C=C1[C@@H]1C[C@@H]1[C@H]1[C@@H]3[C@@H]4C[C@@H]4[C@@]4(CCC(=O)O4)[C@@]3(C)CC[C@@H]12 | inactive |
| O=C(OC1C[C@H]2CC[C@@H](C1)[N+]21CCCC1)C(O)(c1ccccc1)c1ccccc1 (stereo partly specified) | inactive |
| N#Cc1ccc(CC(=O)c2cccc(C(F)(F)F)c2)cc1 | inactive |
| CC(CC(C#N)(c1ccccc1)C(C)C)N(C)C (stereo unspecified) | inactive |
| O=C(NC1CCN(CCc2c[nH]c3ccccc23)CC1)c1ccccc1 | inactive |
| CCCCOC(=O)C(C)Oc1ccc(Oc2ccc(C(F)(F)F)cn2)cc1 (stereo unspecified) | inactive |
| O=C(N[C@@H](Cc1ccccc1)[C@@H](O)C(=O)N1C[C@@H](O)[C@@H](O)C1)c1cc2cc(Cl)ccc2[nH]1 | inactive |
| CC1(C)C(=O)NC(=O)N1CO | inactive |
| CCOc1cc(OCC)c(C(C)=O)cc1OCC | inactive |
| OCCOc1cccc(OCCO)c1 | inactive |
| CC(C)=CCC/C(C)=C/C=N/O | inactive |
| CC(=O)Nc1ccn(C2COC(COC(=O)c3ccccc3)O2)c(=O)n1 (stereo unspecified) | inactive |

From PubChem BioAssay (Tox21)
